Screening data: PubChem BioAssay, Broad Institute
A selection follows.
aSyn 5UTR act = Activators working through SNCA 5'UTR binding (MLPCN); activity score, % (tested at 7.5 µM), hits read low; alpha-synuclein 5'UTR reporter, activators screen; 7.1% of 300,000 active; in the data active = activity score below about -60%
Starred values were filed as active, the others as inactive.

For O=C(/C=C/c1ccccc1)c1ccc2c(c1)OCCCCO2 the results were aSyn 5UTR act -197.6*.
`C/C(=N\NC(=O)CSc1nc(C)[nH]c1[N+](=O)[O-])c1ccc(F)cc1` gave aSyn 5UTR act -109.0*.
Screening COc1cccc2c1OC1(CCN(C(C)C)CC1)N1N=C(c3cccnc3)CC21 (configuration not stated) returned aSyn 5UTR act -78.4*.
Screening O=C(CNC(=S)NC(=O)c1ccco1)c1ccccc1 returned aSyn 5UTR act -79.7*.
Screening O=C(Nc1ccc(N2CCCC2)cc1)c1cccc(Cl)c1 returned aSyn 5UTR act -137.0*.
CCc1ccc2nc(/N=C(\N)NC(=O)c3ccccc3)nc(C)c2c1 was read as aSyn 5UTR act -120.2*.
`O=C(Nc1ccc(Cc2ccncc2)cc1)c1cccs1` gave aSyn 5UTR act -65.7*.
`C/C(=C\c1ccccc1)C(=O)NCCc1ccccc1` gave aSyn 5UTR act -62.2*.
`COc1cc(/C=N\NC(=O)c2ccc(C)nc2)ccc1OC(=O)c1ccc2c(c1)OCO2` gave aSyn 5UTR act -67.2*.
Screening Cc1cccc2sc(NNC(=O)c3ccc(S(=O)(=O)N4CCc5ccccc5C4)cc3)nc12 returned aSyn 5UTR act 66.9.
CCN(CC)c1ccc(/C=N/NC(=O)c2nnn(-c3nonc3N)c2C(C)C)c(O)c1 was read as aSyn 5UTR act 92.0.
Cc1ccccc1C(=O)NC(CC(C)C)C(=O)OCc1cc(=O)n2cc(Br)ccc2n1 (configuration not stated) was read as aSyn 5UTR act -72.8*.
Screening COc1ccc(Sc2cnn(-c3ccccc3)c(=O)c2Cl)cc1 returned aSyn 5UTR act -73.4*.
Screening Clc1ccc(SCc2cn3ccsc3n2)cc1 returned aSyn 5UTR act -236.1*.
For CCOc1cnc(-c2ccc(Cl)cc2)o1 the results were aSyn 5UTR act -105.1*.
Cc1csc(N/N=C\c2cccnc2)n1 was read as aSyn 5UTR act -115.9*.
CC(=O)Nc1ccccc1/C=C/c1ccc2c(C)ccc(O)c2n1 was read as aSyn 5UTR act -64.3*.
Cc1ccc2nc3ccc(N4CCN(C)CC4)nn3c(=O)c2c1 was read as aSyn 5UTR act -136.9*.
For C/C(=N\Nc1ccc([N+](=O)[O-])cc1)c1cc2ccccc2o1 the results were aSyn 5UTR act -72.6*.
`Cn1c(=NC(=O)C2=NNC(=O)CC2)sc2ccccc21` gave aSyn 5UTR act 59.8.
Screening O=C(C[n+]1cc(-c2ccccc2)n2c1CCC2)Nc1nc(-c2ccccc2)cs1 returned aSyn 5UTR act -73.1*.
`Cc1c(/C(O)=C2/C(=O)C(=O)N(Cc3cccnc3)C2c2cccs2)cnn1-c1ccccc1` (configuration not stated) gave aSyn 5UTR act -152.3*.
Screening Nc1c(C(=O)NCc2ccco2)nnn1-c1ccccc1 returned aSyn 5UTR act -125.1*.
For CC(=O)Nc1ccc(-n2cc(-c3ccccc3)[nH]c2=S)cc1 the results were aSyn 5UTR act -80.8*.
Screening Cc1ccc(C)c(OCc2cc(C(=O)N3CCN(c4ccccc4)CC3)no2)c1 returned aSyn 5UTR act -115.0*.
For OC(COc1ccc2ccccc2c1Cl)CN1CCOCC1 (configuration not stated) the results were aSyn 5UTR act -150.4*.
O=c1[nH]c(SCc2ccc(Cl)cc2)nc2[nH]ncc12 was read as aSyn 5UTR act -69.6*.
`O=C(N/N=C/C=C\c1ccccc1[N+](=O)[O-])c1cc(-c2ccc3ccccc3c2)n[nH]1` gave aSyn 5UTR act -88.1*.
For Nc1ccc(C(=O)N/N=C/c2cn(Cc3ccccc3F)c3ccccc23)cc1 the results were aSyn 5UTR act 72.4.
CCOc1ccc(NC(=O)C2C3CC/C=C\CCC32)cc1 (configuration not stated) was read as aSyn 5UTR act -86.6*.
`O=C(O)c1ccc2c(c1)C(=O)N(c1ccc(C(=O)OCC(=O)c3ccccc3)cc1)C2=O` gave aSyn 5UTR act -62.5*.
Screening C#CCn1c(=NC(=O)c2cccs2)sc2cccc(OC)c21 returned aSyn 5UTR act -97.4*.
`CCC(=O)Nc1nc2ccc3sc(C)nc3c2s1` gave aSyn 5UTR act -86.3*.
Screening Cc1ccc2nc(-c3ccc(-c4ccccn4)s3)cn2c1 returned aSyn 5UTR act -111.1*.
COc1cccc(NC(=O)c2c(C)nn(-c3ccccc3)c2Cl)c1 was read as aSyn 5UTR act -137.2*.
For COc1ccccc1N1CCN(/N=C/c2ccc([N+](=O)[O-])cc2)CC1 the results were aSyn 5UTR act -159.4*.
Nc1ccc2oc(-c3cccs3)nc2c1 was read as aSyn 5UTR act -88.8*.
`COc1ccccc1-c1cc(C(=O)N2CCCC2)no1` gave aSyn 5UTR act -133.4*.
For FC(F)(F)c1ccccc1/C=N/N1CCN(Cc2ccccc2)CC1 the results were aSyn 5UTR act -72.2*.
Cc1ccc(NC(=S)N2CCCC(O)C2)cc1 (configuration not stated) was read as aSyn 5UTR act -62.6*.
Screening O=C(COc1ccc(/C=N/NC(=O)c2cc3ccccc3o2)cc1Cl)Nc1ccccc1 returned aSyn 5UTR act 100.8.
CN(c1ccccc1)S(=O)(=O)c1cccc(NC(=O)c2cc3ccccc3oc2=O)c1 was read as aSyn 5UTR act -106.0*.
N#C/C(=C\c1cn(-c2ccccc2)nc1-c1cc2ccccc2o1)c1nc2ccccc2[nH]1 was read as aSyn 5UTR act -105.8*.
For COc1ccccc1-c1noc(-c2cccs2)n1 the results were aSyn 5UTR act -235.7*.
Cc1csc(SCC(=O)c2c(N)n(C)c(=O)n(C)c2=O)n1 was read as aSyn 5UTR act -118.0*.
O=C(Oc1ccc(-c2ccccc2)cc1)N1CCOCC1 was read as aSyn 5UTR act -103.8*.
CC(=O)Nc1cccc2c1Cc1ccccc1-2 was read as aSyn 5UTR act -159.4*.
`O=C(CSc1ccc(-c2nc3ccccc3[nH]2)cn1)Nc1ccc2c(c1)OCCO2` gave aSyn 5UTR act -234.7*.
Cn1ccnc1SCC(=O)c1ccc2ccccc2c1 was read as aSyn 5UTR act -70.9*.
O=C(Nc1ccc(NC(=O)c2ccccc2)nc1)c1ccncc1 was read as aSyn 5UTR act -81.2*.
Screening Cc1nc(S(=O)(=O)NC2CCCCC2)c(C#N)c(C)c1Cl returned aSyn 5UTR act -90.6*.
For CC(C)(C)c1cc(C(=O)N/N=C/c2ccccc2O)n(-c2ccccc2)n1 the results were aSyn 5UTR act 62.4.
`CS(=O)(=O)NNC(=O)Cn1nnc(-c2ccc(OCc3ccccc3Cl)cc2)n1` gave aSyn 5UTR act -106.7*.
Screening CN1CCN(c2ccc(NC(=O)c3cccs3)cc2)CC1 returned aSyn 5UTR act -87.6*.
Screening CN(C)/N=C/C=C1\CCC/C(=C\c2ccc(F)c(F)c2)C1=O returned aSyn 5UTR act -421.6*.
For Cc1ccc(NC(=S)NC(=O)c2ccc(Br)o2)c(C)c1 the results were aSyn 5UTR act -181.0*.
`O=C(CCCN1C(=O)/C(=C/c2ccc3c(c2)OCO3)SC1=S)Nc1ccc(C(=O)O)cc1` gave aSyn 5UTR act 101.6.
`COc1ccc(-c2nnc(SCC(=O)Nc3ccccc3OC)o2)cc1` gave aSyn 5UTR act -145.3*.
Screening Cc1cc(C)n(-c2nc3ccccc3c(=O)n2OCC(=O)OCc2ccccc2)n1 returned aSyn 5UTR act 62.0.
For CC(C)Sc1nnc(NC(=O)c2ccco2)s1 the results were aSyn 5UTR act -64.2*.
`O=C(COC(=O)Cn1cnc2ccccc21)Nc1ccc2c(c1)C(=O)c1ccccc1C2=O` gave aSyn 5UTR act -153.1*.
Screening Nc1c(-c2cccc(Cl)c2)cnc2c(-c3ccccc3)cnn12 returned aSyn 5UTR act -243.3*.
Screening c1ccc(CSc2ccc(-c3cccs3)nn2)nc1 returned aSyn 5UTR act -102.3*.
COC1=C(Nc2ccc(OC)cc2)C(=O)c2ccccc2C1=O was read as aSyn 5UTR act -161.5*.
